Molecules are shown by their SMILES. About 800 (1.6%) of roughly 50,000 compounds showed an effect of 50% or more. What follows is part of a selection rich in strong results, with near analogues and random picks from the rest.

The target in the test is Bcl-2-like protein 10 (Homo sapiens) (UniProt Q9HD36). The experiment in a line: TR3 peptide-Bcl-B binding displacers, biochemical primary FP assay, phenotype converters (AID 1240).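 Note: 0% = Bcl-B with tracer peptide and DMSO and 100% = tracer peptide lacking Bcl-B.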 The settings on record: GST-Bcl-B / FITC-TR3 peptide fluorescence polarization; stronger effect = higher value; compound at 3.75 mg/L.
Chain of Bcl-2-like protein 10 (Homo sapiens) (Q9HD36 whole entry, looked up): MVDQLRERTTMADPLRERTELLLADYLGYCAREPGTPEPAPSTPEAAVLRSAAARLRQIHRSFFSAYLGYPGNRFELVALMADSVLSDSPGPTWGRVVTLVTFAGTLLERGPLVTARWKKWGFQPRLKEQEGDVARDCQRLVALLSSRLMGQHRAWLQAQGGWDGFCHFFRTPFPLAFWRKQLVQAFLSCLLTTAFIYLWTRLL
As for `CCC(=O)Nc1nc(C)c(-c2csc(Nc3cccc(C(=O)O)c3)n2)s1`, the displacement turned out to be 34.5%. With `CCOC(=O)C1=C(C)N=c2s/c(=C\c3ccc(OC)cc3)c(=O)n2C1c1ccc(OC)cc1` (stereo unspecified), the displacement was -5.7%.

On to `O=C(CCN1C(=O)c2ccccc2C1=O)NC1CCCC1`, for which the displacement was determined as 8.5%. For the compound `Cc1ccc(S(=O)(=O)NCCOc2ccccc2Cl)cc1[N+](=O)[O-]`, the displacement stood at 13%. For `CCCOc1ccc(/C=C2N=C(/C=C/c3ccccc3)OC/2=O)cc1OC`, the displacement was determined as 166%. As for `COc1ccc(C2NCCc3c2[nH]c2ccccc32)cc1OC` (stereo unspecified), the displacement is 8.4%. Regarding `Cn1c(=O)cc(-c2ccccc2)c2ccccc21`, the displacement was 7.4%. Under `CCOC(=O)C1=C(C)N=c2s/c(=C\c3cccc([N+](=O)[O-])c3)c(=O)n2C1c1ccc(C)cc1` (stereo unspecified) stands 16.1%; under `COc1cc(NC(=O)CCCOc2ccc(Cl)cc2Cl)c(OC)cc1Cl`, 0.2%; under `COc1ccc(CCN=Cc2c(C(F)(F)F)[nH]n(-c3nc4ccccc4s3)c2=O)cc1OC`, 69.9%.

For the compound `O=C(Nc1cc(-c2nc3ccccc3s2)ccc1Cl)c1ccc([N+](=O)[O-])cc1`, the displacement was determined as 90.8%. With `COc1cc(C(=O)O)c(-n2c(C)ccc2C)cc1OC`, the displacement was 74.7%. For the compound `Cc1ccc2nc(-c3ccc(NC(=O)c4ccccc4-c4ccccc4C(=O)O)cc3)sc2c1`, the displacement was 7.9%. Turning to `CCCOc1c(I)cc(I)cc1/C=C(/C#N)c1nc2ccc(C)cc2[nH]1`, the displacement came to -4.9%.

In the case of `CCOc1ccc(N2C(=O)C3CC=CCC3C2=O)cc1` (stereo unspecified), the displacement is 14.7%. As for `CCOC(=O)C1=C(C)N=c2s/c(=C\c3ccc4c(c3)OCO4)c(=O)n2C1c1ccc(C)cc1` (stereo unspecified), the displacement was -7.1%. The value for `CC(=O)n1cc(/C=C2\N=C(c3ccccc3F)OC2=O)c2ccccc21` was 7.6%; that for `COc1cc(C)nc(Nc2nc(C)c3ccc(C)cc3n2)n1` was 13.2%; that for `COc1ccc(C(=O)c2c(N)c(C#N)c(C)n2-c2ccccc2)cc1` was 9.3%.

Consider `CCOC(=O)C1=C(c2ccccc2)N=c2s/c(=C\c3ccco3)c(=O)n2C1c1cccc(OC)c1OC` (stereo unspecified), for which the displacement was 76.4%. On to `O=C(O)C(Cc1ccccc1)n1c(O)c(/C=C2\C=Nc3ccccc32)sc1=S` (stereo unspecified), for which the displacement was -2.3%. Under `CCCCOC(=O)c1cccc(NC(=O)c2ccc(OC)cc2)c1` stands -3.1%.

As for `CCOc1ccc(-c2c(C#N)c(N)nc3sc(C#N)c(N)c23)cc1`, the displacement was -1.4%. The value for `C=CCc1ccccc1OCCOc1cccc(/C=c2\sc3nc4ccccc4n3c2=O)c1` was 13.4%; that for `O=C1/C(=C/c2cccc(Br)c2)SC(=S)N1Cc1ccco1` was 3.6%; that for `COc1ccc2c(c1)cc(C(=O)NN)n2C` was 67.4%. `O=c1sc2ccccc2c(N2CCN(c3ccccc3)CC2)c1[N+](=O)[O-]`: the displacement amounted to -11.1%. Turning to `CCOc1ccc(C2=C/C(=C/c3ccc(OC)cc3)C(=O)O2)cc1`, the displacement is -0.6%.

On to `O=C(COc1ccccc1[N+](=O)[O-])Nc1ccc(-c2nc3ccccc3o2)cc1`, for which the displacement worked out at -1.3%.

On to `COc1cc([N+](=O)[O-])ccc1-c1ccc(/C=C2\C(=O)NC(=O)N(c3ccc(C)c(C)c3)C2=O)o1`, for which the displacement is 75.5%.

On to `CC(=O)Nc1ccc(S(=O)(=O)Nc2ccc(C(=O)Nc3nccs3)cc2)cc1`, for which the displacement stood at 7.5%.

`CN(C)/C=C1/C=C(c2ccccc2)OC1=O`: the displacement amounted to -11.5%. Consider `O=C1c2ccccc2C(=O)C1C1=CC(c2ccccc2)C(c2ccccc2)N=N1` (stereo unspecified), for which the displacement was -10%. Regarding `COc1ccc(-n2nc3cc(C)c(NC(=O)c4cccnc4)cc3n2)cc1`, the displacement is 5.1%. For `O=C(/C=C/c1ccccc1)Nc1ccc(-c2nc3ccccc3o2)c(O)c1`, the displacement was 127%. The value for `CCOc1ccc(C(=O)NCc2cccs2)cc1OCC` was -0.9%.

Take `O=C1OC(c2cccs2)=N/C1=C\c1cccc(Cl)c1Cl`: the displacement was 29.5%. Under `COc1ccc(N2C(=O)NC(=O)/C(=C/c3cccc(OCc4ccccc4F)c3)C2=O)cc1` stands 0.1%.

As to `O=C(/C=C/c1ccccc1)Nc1nnc(-c2ccncc2)s1`, the displacement was -6%. In the case of `COc1ccc(/C=N\N2CCN(c3ccccc3OC)CC2)cc1OC`, the displacement was -6.7%. On to `Cc1cc(OCC(=O)NC2C3CC4CC(C3)CC2C4)ccc1Br` (stereo unspecified), for which the displacement stood at -6.7%. On to `O=C(N/N=C/c1cccs1)C1CC(=O)N(c2ccccc2)C1` (stereo unspecified), for which the displacement is 25%. As for `CC1=C(C(=O)Nc2ccc(C)cc2)C(c2ccccc2Br)NC(=S)N1` (stereo unspecified), the displacement turned out to be 84.9%. For the compound `O=C(CCN1C(=O)/C(=C\c2cccs2)SC1=S)Nc1nccs1`, the displacement was determined as 120%. Take `CC(=O)Nc1cc(-c2nc3ccccc3s2)ccc1Cl`: the displacement was 11.6%.

Regarding `CC1=NN(c2ccccc2)C(=O)C1C(C)C[N+](=O)[O-]` (stereo unspecified), the displacement is -9.8%. Regarding `COC(=O)c1c(N)sc(C(=O)Nc2ccccc2OC)c1C`, the displacement worked out at 1.7%. On to `CSc1nnc2c(n1)OC(C(=O)c1ccccc1)Nc1ccccc1-2` (stereo unspecified), for which the displacement is 13.5%.

Regarding `Cc1cc(NC(=O)CCN2C(=O)/C(=C/c3ccccc3)SC2=S)no1`, the displacement came out at 5.3%. The value for `COc1cc(/C=C2\SC(N)=NC2=O)cc(Br)c1OCc1cccc2ccccc12` was -62.1%; that for `Cc1[nH]c2ccccc2c1/C=N/NC(=O)c1cccc([N+](=O)[O-])c1` was 0.7%; that for `CC1=C(C(=O)OC2CCCCC2)C(c2ccc(Br)cc2)NC(=O)N1` (stereo unspecified) was 17.5%.

For the compound `COc1ccc(-c2cc(C(F)(F)F)n3ncc(C(=O)N4CCOCC4)c3n2)cc1OC`, the displacement is 5.2%. On to `Cc1ccc(C(=O)N2CCC(C(N)=O)CC2)cc1[N+](=O)[O-]`, for which the displacement was -0.2%. Consider `O=C1OC(/C=C/c2ccccc2)=NC/1=C/c1ccccc1`, for which the displacement is 13.6%. With `O=c1/c(=C\c2cccc(OS(=O)(=O)c3cccc([N+](=O)[O-])c3)c2)sc2nc3ccccc3n12`, the displacement was 101%.

Consider `CN(C)/C=C/C=C/C(=O)c1ccc(/C=C/C=C/N(C)C)o1`, for which the displacement is 36.1%.

As to `CN(C)c1ccc(/C=N/NC(=O)c2ccc(CN3CCOCC3)cc2)cc1Br`, the displacement stood at 6.3%.

For `Cc1csc(-c2cc3ccc(OCc4c(F)c(F)c(F)c(F)c4F)cc3oc2=O)n1`, the displacement came out at 6.9%.

`Cc1cc(/C=N/N2C(=O)c3ccccc3C2=O)c(C)n1-c1ccccc1`: the displacement is 11.4%.

In the case of `CCOc1cc(/C=c2\sc3nc4ccccc4n3c2=O)ccc1OCCOc1ccc(Br)cc1`, the displacement was 19%. As for `Clc1ccc(-c2noc(CCc3ccccc3)n2)cc1`, the displacement was found to be 13.2%. For `COc1cc(NC(=O)c2ccc(-c3ccccc3[N+](=O)[O-])o2)ccc1NC(=O)c1ccco1`, the displacement came out at 7.1%. The value for `CCO/C=N/C1=C(C#N)C(c2ccccc2)C2=C(CC(C)(C)CC2=O)O1` (stereo unspecified) was 4.5%; that for `Cc1cccc(C(=O)O/N=C(\N)c2ccc(Br)cc2)c1` was -0.6%; that for `Cc1cc(C)n(C2CC(=O)N(c3ccccc3)C2=O)n1` (stereo unspecified) was 0.8%. In the case of `CC(=NCCN1CCNCC1)C1=C(O)CC(C)(C)CC1=O`, the displacement was -4.3%. In the case of `O=C(Nc1nccs1)c1ccc2c(c1)OCO2`, the displacement turned out to be 32.1%. For `CCOP(=O)(OCC)C(OC(N)=O)c1ccc([N+](=O)[O-])cc1` (stereo unspecified), the displacement stood at -9.1%. As to `CN1C(=O)C(=Cc2ccc(-c3ccc(Cl)c(C(=O)O)c3)o2)C(=O)N(C)C1=O`, the displacement is 14.5%. For `O=C(O)c1ccc2c(c1)C(=O)N(c1ccc(-c3nnc(-c4ccccc4)o3)cc1)C2=O`, the displacement worked out at 9%.

On to `O=C1OC(c2cccc(F)c2)=N/C1=C\c1ccc(F)cc1`, for which the displacement is -2.2%.

With `O=C(O)c1cccc(N(CCO)CCO)c1`, the displacement was found to be 6%. Consider `Cn1cc(/C=C/c2nc3ccccc3c(=O)n2Cc2ccccc2)c2ccccc21`, for which the displacement stood at 136%.

For the compound `O=C1/C(=C\c2ccc(-c3cccc([N+](=O)[O-])c3)o2)SC(=S)N1CCc1ccccc1`, the displacement was found to be 114%. Take `O=C(Nc1ccc(S(=O)(=O)N2CCc3ccccc32)cc1)c1ccc(-c2ccccc2)cc1`: the displacement stood at 89.5%. On to `CC(=O)OC1(C#CCl)CCCCC1`, for which the displacement stood at -8.7%.

On to `O=C1c2ccccc2-c2onc3c(N4CCN(c5ccccc5)CC4)ccc1c23`, for which the displacement turned out to be -8.2%. As to `COc1ccc(Cl)cc1N(CC(=O)NCC(C)C)S(=O)(=O)c1ccc(C)c([N+](=O)[O-])c1`, the displacement was 16.7%. With `O=[N+]([O-])c1cnc(-c2ccccc2)nc1`, the displacement turned out to be -3.2%. Turning to `CCOc1cccc(-c2cc(C(=O)N3CCc4ccccc43)c3ccccc3n2)c1`, the displacement worked out at 110%. Consider `COc1cc(C2C3=C(CC(C)(C)CC3=O)OC3=C2C(=O)CC(C)(C)C3)cc(OC)c1OC(C)=O`, for which the displacement is -1.3%.

With `Cc1ccc(-c2nc3ncccc3o2)cc1NC(=O)/C=C/c1ccco1`, the displacement turned out to be 116%. Under `O=C(Nc1ccccc1F)c1cncc(Br)c1` stands 3.9%; under `O=C1/C(=C\c2ccc(-c3ccccc3Cl)o2)SC(=S)N1Cc1ccccc1`, 10%; under `Cc1cc(=O)oc2cc(OCC(=O)OC(C)C)ccc12`, 1.9%.

With `COc1ccccc1-c1coc2cc(OC(=O)c3ccc(Cl)cc3Cl)ccc2c1=O`, the displacement came to 63.9%. Under `COc1ccc(C2CC(c3ccc(F)cc3)=NN2c2cccc(F)c2)cc1OC` (stereo unspecified) stands -6.2%; under `CCOc1cc(C2C(C(=O)OC)=C(C)NC(C)=C2C(=O)OC)ccc1O`, 0.1%; under `Cc1ccc(NC(=S)NC(=O)c2ccccc2)cc1Br`, 9%. Take `CCC1CCc2c(sc(NC(=O)C3CCCC3)c2C(N)=O)C1` (stereo unspecified): the displacement was -1.5%. Under `Cc1csc(Nc2ccccc2)[n+]1CCO` stands 4.4%; under `CCOC(=O)C1=C(c2ccccc2)N=c2s/c(=C\c3ccc(O)c(OC)c3)c(=O)n2C1c1ccc(OC)cc1` (stereo unspecified), 104%; under `COC(=O)c1[nH]cnc1C(=O)Nc1ccc(C)cc1C(=O)c1ccccc1`, -1.6%. Consider `Cc1ccc(NC(=S)NN2CCN(C)CC2)cc1`, for which the displacement turned out to be 5.2%. Consider `Cc1ccc(S(=O)(=O)N2CCN(C(=O)COc3ccc(Cl)cc3)CC2)cc1`, for which the displacement came out at -15.1%. Consider `O=C1NC(=O)C(=Cc2cn(CCOc3ccc(Br)cc3)c3ccccc23)C(=O)N1`, for which the displacement came to 73.8%. On to `O=C(Nc1c(C(=O)N2CCN(Cc3ccccc3)CC2)cnn1-c1ccccc1)c1cccc(F)c1`, for which the displacement is 3%. Under `O=C(CCCN1C(=O)/C(=C/c2ccccc2)SC1=S)Nc1nccs1` stands 11.2%; under `CCOc1cc(/C=C2\SC(=S)NC2=O)ccc1OC(C)=O`, 12%; under `CC(Oc1ccc(/C=C2/SC(=S)N(Cc3ccccc3)C2=O)cc1)c1ccccc1` (stereo unspecified), 123%.
